PubChem BioAssay
Measured potencies and affinities stand elsewhere. Active and inactive are the calls of the source.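 The calls were made as follows, unless noted: active = primary screen inhibitor hit that blocks the TRPC4 channel at some tested dose, yielding a dose curve; inactive = the rest.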

Target: Short transient receptor potential channel 4 (Mus musculus) (UniProt Q9QUQ5)
Assay: potentiation of DAMGO-evoked TRPC4 calcium signal – cell-based, HEK293 TRPC4/mu-opioid, Fluo-4 calcium, EC20 DAMGO, dose response (AID 434941;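 active = earlier screen potentiator hit that boosts the TRPC4 ion channel at some dose, with a dose response; inactive = no potentiation, no dose response, or not a prior hit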;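 also: calcium entry triggered by an EC20 dose of DAMGO at the co-expressed mu-opioid receptor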)
Details: HEK293 TRPC4/mu-opioid cells, Fluo-4 calcium fluorescence; series mostly up to 20 µM; potentiation ratio: at the top concentration

Chain of Short transient receptor potential channel 4 (Mus musculus) (Q9QUQ5 whole entry, looked up): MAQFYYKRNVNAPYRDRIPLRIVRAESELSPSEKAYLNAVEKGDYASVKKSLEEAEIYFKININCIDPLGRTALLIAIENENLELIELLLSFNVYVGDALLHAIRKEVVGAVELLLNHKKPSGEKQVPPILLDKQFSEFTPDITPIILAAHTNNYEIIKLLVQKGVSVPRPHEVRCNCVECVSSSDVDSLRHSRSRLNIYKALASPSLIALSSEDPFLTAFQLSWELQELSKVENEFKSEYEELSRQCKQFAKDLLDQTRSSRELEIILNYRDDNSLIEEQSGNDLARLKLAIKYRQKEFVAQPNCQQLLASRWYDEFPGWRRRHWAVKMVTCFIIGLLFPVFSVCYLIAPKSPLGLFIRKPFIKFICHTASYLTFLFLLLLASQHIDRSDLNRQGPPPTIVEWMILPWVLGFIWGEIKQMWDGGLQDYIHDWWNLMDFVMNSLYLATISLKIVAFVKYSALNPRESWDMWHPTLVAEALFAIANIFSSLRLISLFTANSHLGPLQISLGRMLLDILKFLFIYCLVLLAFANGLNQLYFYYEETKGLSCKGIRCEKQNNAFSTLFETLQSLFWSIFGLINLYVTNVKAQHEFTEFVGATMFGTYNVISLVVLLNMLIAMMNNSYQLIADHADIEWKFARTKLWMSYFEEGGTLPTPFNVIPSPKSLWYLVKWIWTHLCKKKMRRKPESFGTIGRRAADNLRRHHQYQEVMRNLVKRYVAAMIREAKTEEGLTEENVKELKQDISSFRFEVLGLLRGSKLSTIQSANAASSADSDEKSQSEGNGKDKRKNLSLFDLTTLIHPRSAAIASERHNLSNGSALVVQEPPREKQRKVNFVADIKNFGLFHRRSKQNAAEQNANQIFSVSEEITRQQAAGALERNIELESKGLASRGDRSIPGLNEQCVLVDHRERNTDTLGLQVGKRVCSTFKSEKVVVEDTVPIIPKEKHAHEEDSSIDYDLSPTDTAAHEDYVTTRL

Potentiation ratio, inactive:
CC(C)c1ccc(NC(=S)N(C)CCc2ccccn2)cc1 -46.3
CCN1CCN(c2ccc(S(=O)(=O)N3CCCCC3)cc2NC(=O)COc2ccccc2)CC1 -45.2
COC(=O)c1ccccc1N=Nc1c(N)[nH][nH]c1=O 7.47
CCc1nc(NCCc2ccccn2)c2nnn(Cc3ccccc3F)c2n1 -21.1
COC(=O)c1ccc(N2CCN(C)CC2)c(NC(=O)COc2ccccc2)c1 -29.8
CCC1(c2ccc(F)cc2)NC(=O)N(CC(=O)c2cc(C)n(C3CC3)c2C)C1=O (stereo not given) -14.3
CCOC(=O)C1(CC2CCCCO2)CCN(Cc2c(C)cc(C)cc2-n2cccn2)CC1 (stereo not given) -16.2
Cc1ccc(Cl)cc1NC(=O)CNCC(c1ccccc1)N(C)C (stereo not given) -17.4
CCOC(=O)C1(CCOc2ccccc2)CCN(Cc2ccc3c(c2)OCCO3)CC1 -19.8
CCOc1ccccc1CN1CCNC(=O)C1CC(=O)N(C)CCc1ccccn1 (stereo not given) -31.6
CN(CCc1ccccn1)C(=O)CC1C(=O)NCCN1Cc1ccccc1C(F)(F)F (stereo not given) -32.9
Cc1ccc(C)c(OCCCCCn2ccnc2)c1 -16.5
O=C(C1CCCN(Cc2ccccc2F)C1)N1CCc2ccccc2C1 (stereo not given) 2.88
CCOC(=O)C1(CCCc2ccccc2)CCN(Cc2cn(CC)nc2C)CC1 -39.5
NCCSc1c(-c2ccc(Cl)cc2)[nH]c2ccccc12 -14.5
CN(C)CCCN(C(=O)c1ccc(C(=O)c2ccccc2)cc1)c1nc2ccc(F)cc2s1 -19.5
COc1ccc(-c2nn(-c3ccccc3)cc2CNCc2cccnc2)c(F)c1 -46
Cc1cc(Br)ccc1OCCn1ccnc1 3.1
C=CCn1c(CCNC(=O)C(C)(C)C)nc2ccccc21 -17.6
Cc1cc(Cl)cc(C)c1OCCCCn1ccnc1 -17.7
Cc1sc2nc(CSc3ccccc3)nc(NCCN(C)C)c2c1C -23.2
CCN1CCN(c2c(S(=O)(=O)c3ccc(C)c(C)c3)cnc3ccc(F)cc23)CC1 -32.4
Cc1ccc(C)c(OCCCCn2ccnc2)c1 -16.9
Cc1ccccc1NC(=S)NCCc1ccccn1 -26.2
CN(C)C(CNC(=O)Cc1cccc(C(F)(F)F)c1)c1ccco1 (stereo not given) -7.46
CCOc1ccccc1CN1CCNC(=O)C1CC(=O)NCCc1ccccn1 (stereo not given) -39.8
CCOc1ccc2ncc(C(=O)c3ccc(OC)cc3)c(N3CCN(CC)CC3)c2c1 -46.2
Cc1cc(NC(=O)CN2CCc3ccccc3C2)nc2c1c(=O)oc1ccccc12 -9.76
Cc1ccccc1C(=O)NNC(=S)NC(=O)c1ccccc1 -32.5
CCOC(=O)C1CCCN(C(c2ccccn2)c2c(C)[nH]c3ccccc23)C1 (stereo not given) -31.6
COc1cc(/C=C/C(=O)c2ccc3c(c2)OCO3)cc(Cl)c1O -3.3
CN(C)C(CNC(=O)/C=C/c1cccc(Cl)c1)c1ccccc1 (stereo not given) -19.1
COc1ccc(C(=O)NC(=S)NNC(=O)c2c(-c3ccccc3)noc2C)cc1 -48.7
O=S(=O)(c1ccc(Cl)cc1)N1CCN2CCCC2C1 (stereo not given) -10.5
Cc1ccc(-n2cc(CNCC3CC(=O)N(C4CC4)C3)c(-c3cccc(C)c3)n2)cc1 (stereo not given) -19.2
CCCCCSc1nnc2c(n1)OC(c1cccn1C)N(C(C)=O)c1ccccc1-2 (stereo not given) 8.71
CCCCC(c1nnnn1CC1CCCO1)N1CCN(c2nc3ccccc3s2)CC1 (stereo not given) -33.1
CCN(CCCNS(=O)(=O)c1cc(-c2cc(C)no2)ccc1C)Cc1ccccc1 -13.5
COc1ccc(-c2nc(CN3CCC(C(=O)NC4CCCC4)CC3)c(C)o2)cc1OC -13.5
CCN(CC)CCSc1nc2ccc(OC)cc2[nH]1 3.25

Target: Short transient receptor potential channel 4 (Mus musculus) (UniProt Q9QUQ5)
Assay: block of DAMGO-driven TRPC4 calcium entry – cell-based, HEK293 TRPC4/mu-opioid, Fluo-4 calcium, dose response (AID 434942)
Details: HEK293 TRPC4/mu-opioid cells, DAMGO-evoked Fluo-4 calcium ratio; series mostly up to 20 µM; ratio response (lower = inhibition): at the top concentration

Ratio response (lower = inhibition), inactive:
CC(C)c1ccc(NC(=S)N(C)CCc2ccccn2)cc1 47.4
CCN1CCN(c2ccc(S(=O)(=O)N3CCCCC3)cc2NC(=O)COc2ccccc2)CC1 35.4
COC(=O)c1ccccc1N=Nc1c(N)[nH][nH]c1=O 77.9
CCc1nc(NCCc2ccccn2)c2nnn(Cc3ccccc3F)c2n1 12.1
COC(=O)c1ccc(N2CCN(C)CC2)c(NC(=O)COc2ccccc2)c1 53.7
CCC1(c2ccc(F)cc2)NC(=O)N(CC(=O)c2cc(C)n(C3CC3)c2C)C1=O (stereo not given) 76.7
CCOC(=O)C1(CC2CCCCO2)CCN(Cc2c(C)cc(C)cc2-n2cccn2)CC1 (stereo not given) -1.26
Cc1ccc(Cl)cc1NC(=O)CNCC(c1ccccc1)N(C)C (stereo not given) -1.54
CCOC(=O)C1(CCOc2ccccc2)CCN(Cc2ccc3c(c2)OCCO3)CC1 -0.83
CCOc1ccccc1CN1CCNC(=O)C1CC(=O)N(C)CCc1ccccn1 (stereo not given) -13.9
CN(CCc1ccccn1)C(=O)CC1C(=O)NCCN1Cc1ccccc1C(F)(F)F (stereo not given) 12.5
Cc1ccc(C)c(OCCCCCn2ccnc2)c1 3.08
O=C(C1CCCN(Cc2ccccc2F)C1)N1CCc2ccccc2C1 (stereo not given) 5.22
CCOC(=O)C1(CCCc2ccccc2)CCN(Cc2cn(CC)nc2C)CC1 -4.96
NCCSc1c(-c2ccc(Cl)cc2)[nH]c2ccccc12 -23.5
CN(C)CCCN(C(=O)c1ccc(C(=O)c2ccccc2)cc1)c1nc2ccc(F)cc2s1 -6.17
COc1ccc(-c2nn(-c3ccccc3)cc2CNCc2cccnc2)c(F)c1 -8.62
Cc1cc(Br)ccc1OCCn1ccnc1 75.4
C=CCn1c(CCNC(=O)C(C)(C)C)nc2ccccc21 70.2
Cc1cc(Cl)cc(C)c1OCCCCn1ccnc1 22.7
Cc1sc2nc(CSc3ccccc3)nc(NCCN(C)C)c2c1C 4.56
CCN1CCN(c2c(S(=O)(=O)c3ccc(C)c(C)c3)cnc3ccc(F)cc23)CC1 -7.24
Cc1ccc(C)c(OCCCCn2ccnc2)c1 19.7
Cc1ccccc1NC(=S)NCCc1ccccn1 19
CN(C)C(CNC(=O)Cc1cccc(C(F)(F)F)c1)c1ccco1 (stereo not given) -0.78
CCOc1ccccc1CN1CCNC(=O)C1CC(=O)NCCc1ccccn1 (stereo not given) 38
CCOc1ccc2ncc(C(=O)c3ccc(OC)cc3)c(N3CCN(CC)CC3)c2c1 -5.12
Cc1cc(NC(=O)CN2CCc3ccccc3C2)nc2c1c(=O)oc1ccccc12 -1.42
Cc1ccccc1C(=O)NNC(=S)NC(=O)c1ccccc1 -24.3
CCOC(=O)C1CCCN(C(c2ccccn2)c2c(C)[nH]c3ccccc23)C1 (stereo not given) 84.8
COc1cc(/C=C/C(=O)c2ccc3c(c2)OCO3)cc(Cl)c1O 15.8
CN(C)C(CNC(=O)/C=C/c1cccc(Cl)c1)c1ccccc1 (stereo not given) -0.56
COc1ccc(C(=O)NC(=S)NNC(=O)c2c(-c3ccccc3)noc2C)cc1 0.01
O=S(=O)(c1ccc(Cl)cc1)N1CCN2CCCC2C1 (stereo not given) 50.2
Cc1ccc(-n2cc(CNCC3CC(=O)N(C4CC4)C3)c(-c3cccc(C)c3)n2)cc1 (stereo not given) -12
CCCCCSc1nnc2c(n1)OC(c1cccn1C)N(C(C)=O)c1ccccc1-2 (stereo not given) 47.8
CCCCC(c1nnnn1CC1CCCO1)N1CCN(c2nc3ccccc3s2)CC1 (stereo not given) 6.49
CCN(CCCNS(=O)(=O)c1cc(-c2cc(C)no2)ccc1C)Cc1ccccc1 -19.6
COc1ccc(-c2nc(CN3CCC(C(=O)NC4CCCC4)CC3)c(C)o2)cc1OC -2.96
CCN(CC)CCSc1nc2ccc(OC)cc2[nH]1 41.2
